Hits are enriched below; roughly 4.2% of the tested compounds scored in any of these assays.
TIM10 inh = inhibits growth of TIM10 yeast strain. inhibition, % at 10 µM. S. cerevisiae TIM10 strain growth, BacTiter-Glo luminescence, 24 h. 330,000 tested, 1.4% active;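 active means inhibition of 40% or more at the single tested concentration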;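 further: wild-type TIM10 isogenic control strain grown at permissive 25 °C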
tim23-1 inh = inhibits growth of tim23-1 mutant yeast; inhibition, % at 20 µM; 330,000 tested, 1.3% active; S. cerevisiae tim23-1 growth, BacTiter-Glo luminescence, 24 h;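 active means growth inhibition of the mutant yeast at or above 50%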;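 further: temperature-sensitive mutant grown at 25 °C; plate controls were DMSO-treated mutant yeast for no effect and medium wells lacking yeast for full effect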
V-ATPase pHluor = alters yeast V-ATPase proton transport; response, % at 10 µM; S. cerevisiae, pHLuorin cytosolic pH fluorescence; AID 504577; 350,000 tested, 0.37% active; in the data active means response mostly above about 7.3%, no sharp cut-off; inactive means mostly below about 5.4%; further: actives read high
NALP3 yeast inh = inhibitors of NALP3 inflammasome in yeast; AID 2825; inhibition, % at 10 µM; 330,000 tested, 0.39% active; Yeast reconstituted NLRP3/ASC/caspase-1, beta-gal luminescence, 24 h;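 active means inhibition of 50% or more; inactive means inhibition below 50%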;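 further: plate controls were induced DMSO wells for no effect and uninduced yeast grown without galactose for full effect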
tim10-1 inh = inhibits growth of tim10-1 mutant yeast; 330,000 tested, 2.2% active; S. cerevisiae tim10-1 ts strain growth, BacTiter-Glo, 24 h; inhibition, % at 20 µM; AID 463190;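 active means inhibition of at least 40%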;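 further: mutant grown at 25 °C; 0% = DMSO wells with yeast and 100% = wells holding no yeast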
NALP1 inh = blocks the NALP1 inflammasome reconstituted in yeast; inhibition, % at 10 µM; S. cerevisiae NALP1/ASC/caspase-1 growth, X-gal OD620, 72 h; 280,000 tested, 0.61% active; in the data active means inhibition mostly above about 24%, no sharp cut-off; inactive means mostly below about 32%
Numbers without * were called inactive; · = no result given.

SMILES	TIM10 inh	tim23-1 inh	V-ATPase pHluor	NALP3 yeast inh	tim10-1 inh	NALP1 inh
COc1cccc(NC(=O)c2nn(C)c3c2CS(=O)(=O)c2ccccc2-3)c1	4	-7	-3	20	1	18
NC(CSC1(c2ccc(Cl)cc2)c2ccccc2-c2ccccc21)C(=O)O (stereo unspecified)	·	·	4	·	·	·
COc1ccc(C(=O)Nc2ccc(OCc3ccccc3)cc2)cc1[N+](=O)[O-]	1	2	-3	12	4	14
COCCNC(=O)CCC(=O)NNc1nc2ccccc2c2nc(C)nn12	6	10	0	8	3	5
Clc1ccc(OCCOCCN2CCc3ccccc3C2)c(Cl)c1	-12	-18	-6	33	-21	56*
O=C1C=CC(=Nc2cccc3c2C(=O)c2ccccc2-3)O1	·	·	11*	·	·	·
O=C(N[C@@H](Cc1ccccc1)C(=O)NC1CCCCCC1)c1ccco1	5	21	0	14	35	41*
Cc1ccc(NC(=O)Nc2cccn(Cc3c(F)cccc3Cl)c2=O)cc1	-8	4	0	3	-2	7
CC1=C/C(=N\OS(=O)(=O)c2ccccc2)C(C(C)C)=CC1=O	·	·	30*	·	·	102*
COCCCNCCOCCOc1c(OC)cccc1OC	-2	-11	-2	7	-5	24*
CC(=O)c1ccccc1OCC(O)CN1CCN(C(c2ccccc2)c2ccccc2)CC1 (stereo unspecified)	-1	3	-2	22	1	30
CC(C)(C=O)C1=CC(=O)c2ccccc2C1=O	·	·	16*	·	·	48*
COc1ccc(Cl)cc1Nc1nc2ccc(C)cc2n2cnnc12	12	8	1	5	2	19
Cc1nc(C)c(/C(O)=C/c2nc3ccccc3oc2=O)s1	-50	-11	-3	21	-24	61*
Cc1cc(=O)[nH]c(SCc2ccccc2)n1	14	24	5	20	19	14
CN(C)c1ccc(NC(=O)CN2CCC(O)(c3ccccc3)CC2)cc1	-4	2	1	-4	3	29*
O=C(c1ccccc1)C1Oc2ccccc2C2CC(c3cccs3)=NN12 (stereo unspecified)	31	18	-1	36	-5	1
COc1ccc(/C=C2\C(=O)ON=C2c2ccccc2)cc1	6	42	3	14	31	2
C/C(=N\Nc1cc(N2CCOCC2)nc(C)n1)c1ccc(F)cc1	0	19	-2	31	18	-3
C/C(=C\c1ccccc1)C1Nc2cccc3cccc(c23)N1	0	25	·	14	24	·
COc1ccccc1NC(=O)c1csc2c1CCCC2	12	39	-3	34	14	1
CCOP(=O)(OCC)/C(=C/N1CCCCC1)NC(=O)c1ccccc1	3	4	2	16	-1	34*
Cc1ccc(S(=O)(=O)N(C)C)cc1-n1c(SCC(=O)N(C)C)nc2ccccc2c1=O	7	10	9	2	18	17
COc1ccccc1N1CCN(C(=O)CCN2C(=O)c3cccc4cccc(c34)C2=O)CC1	8	18	1	4	17	45*
CC(C)CCNC(=O)C(NS(=O)(=O)c1ccc2c(c1)c(=O)n(C)c(=O)n2C)c1ccccc1 (stereo unspecified)	-11	-7	0	0	-2	44*
SMILES	TIM10 inh	tim23-1 inh	V-ATPase pHluor	NALP3 yeast inh	tim10-1 inh	NALP1 inh
COC(=O)C1(C(C[N+](=O)[O-])c2ccc(C)cc2)C(=O)NCC1c1ccco1 (stereo unspecified)	-11	-3	3	16	5	46*
Cc1cc(C)nc(-n2nc(C)cc2NC(=O)CNCc2ccccc2)n1	2	4	-5	2	26	·
CCCCS(=O)(=O)N1CCCC(C(=O)Nc2ccc3c(c2)CCC3)C1 (stereo unspecified)	6	-2	-2	19	0	27*
COCCn1c(-c2ccccc2)cnc1SCC(=O)Nc1cccc2ccccc12	7	38	2	11	-4	74*
COC(=O)c1c(NC(=O)c2ccccc2)sc(C(=O)c2ccccc2)c1C	-19	-3	2	2	-4	27
CCCOc1ccc(C(=O)N/N=C/c2ccc(-c3ccc(S(=O)(=O)Nc4ncccn4)cc3)o2)cc1	1	7	0	7	15	43*
CCCCN(CC)CCNC(=O)CCC(=O)Nc1ccc2nc(N3CCN(C)CC3)cc(C)c2c1	-11	-10	-1	8	-3	36*
CCOC(=O)Cc1c(C)c2ccc(N(CC)CC)cc2oc1=O	16	33	-3	13	30	16
Cc1cc(=O)n(C)c(=O)n1CCCCOc1ccc([N+](=O)[O-])cc1	-4	14	0	-9	14	50*
CCCc1nc2c(s1)CCc1onc(-c3ccc(Br)cc3)c1-2	-7	9	5	6	6	·
O=C(Nc1nncs1)c1cc(-c2ccncc2)nc2ccc(Cl)cc12	-4	22	-1	14	19	27*
CN(C)CCC1c2ccc(Cl)cc2CCc2cccnc21 (stereo unspecified) (tested in a mixture with another compound)	-17	-9	-2	9	16	40*
COc1ccc(N2CCN(C(=O)c3ccc(CS(=O)(=O)c4ccc(OC)cc4)o3)CC2)cc1	8	5	0	-2	16	-16
COc1ccc2cc(CN(Cc3ccco3)C(c3nnnn3C3CCCCC3)C(C)C)c(=O)[nH]c2c1 (stereo unspecified)	17	35	5	14	32	-1
Cc1ccc(C(=O)NCC(=O)Nc2ccccc2C(F)(F)F)cc1	8	15	-2	16	-12	27
COc1cc(C)nc(NS(=O)(=O)c2ccccc2Cl)n1	1	4	-3	19	-13	39*
CSc1ccccc1C(=O)N1CCCC(CNC(=O)c2ccc(F)cc2)C1 (stereo unspecified)	7	2	0	1	-6	9
Cc1cc(Br)ccc1OCCn1ccnc1	6	-15	-3	27	-26	55*
CCC1Sc2ccccc2N(CC(=O)NCCC2=CCCCC2)C1=O (stereo unspecified)	11	30	1	14	25	43*
CCOC(=O)C1=C(C)Nc2nnnn2C1c1c[nH]c2ccccc12 (stereo unspecified)	-4	4	·	-7	-6	46*
CS(=O)(=O)c1ccc(-c2nnc(NC(=O)C3=COCCO3)o2)cc1	2	-4	-1	8	-11	·
O=C(Nc1ccccc1)NC1(C(=O)N2CCN(c3ncccn3)CC2)CCCCC1	7	9	16*	14	3	0
COCCCN(C(=O)C1CCCCC1)c1c(N)n(Cc2ccccc2)c(=O)[nH]c1=O	5	14	3	1	4	·
O=C(O)c1cc(-c2ccc(/C=C3\NC(=O)N(c4ccccc4)C3=O)o2)ccc1Cl	10	19	-2	7	-13	30*
O=[N+]([O-])c1cccc(S(=O)(=O)Nc2ccc(S(=O)(=O)Nc3nccs3)cc2)c1	-2	9	0	19	-6	3

Assay outcomes (PubChem BioAssay)
